# SRC2 inh: inhibition of GAL4-SRC2 driven luciferase reporter, primary screen, SRC2 inhibitor project, cell-based, luminescence; Nuclear receptor coactivator 2 (Homo sapiens), Q15596; HEK293 GAL4-SRC2 luciferase reporter; inhibition, % at 9 µM; hit rate 0.17% among 370,000;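 active means inhibition above the mean inhibition of all tested compounds plus 3 SD, set per campaign, cut at about 52% in these data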;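 further: 0% = DMSO treated cells and 100% = cells given Gossypol at 36 µM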
# Gli-Sufu block: Gli-Sufu pathway antagonists, primary screen, luciferase luminescence, Sufu-KO-LIGHT cells, uHTS. hit rate 0.74% among 340,000. Sufu-KO-LIGHT fibroblasts, Gli luciferase reporter luminescence. inhibition, % at 5 µM;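 active means inhibition above about 55%, limit read from the data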;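 further: 0% = DMSO-treated cells and 100% = wells with medium but no cells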
# COUP-TFII inh: NR2F2 transcriptional activity inhibitors, primary screen, cell-based, luciferase reporter, HEK293T, luminescence; inhibition, % at 8.6 µM; AID 686940, 2013; HEK293T NGFI-A luciferase reporter; hit rate 0.7% among 370,000; COUP transcription factor 2 (Homo sapiens), P24468;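 active means inhibition above a per-plate cutoff, mean inhibition of test wells between control levels plus 3 SD, cut at about 38% in these data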;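 further: cells cotransfected with COUP-TFII expression vector driving the NGFI-A reporter; 0% = median of COUP-TF2 test wells and 100% = reporter-only cells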
# LRH-1 inv ag: LRH-1 (NR5A2) inverse agonists, primary screen, cell-based, luminescence, HEK293T, StAR-luciferase reporter; Nuclear receptor subfamily 5 group A member 2 (Homo sapiens), O00482; LRH-1 transfected, 24 h; inhibition, % at 3.6 µM; hit rate 0.13% among 360,000;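 active means inhibition above the mean inhibition of all tested compounds plus 3 SD, cut at about 73% in these data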;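 further: 0% = DMSO wells and 100% = reporter-only cells lacking LRH-1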
# NCOA3 inh: SRC3 coactivator transcriptional activity inhibitors, primary screen, cell-based, luminescence | Nuclear receptor coactivator 3 (Homo sapiens), Q9Y6Q9 | HEK293 GAL4-SRC3 luciferase reporter | inhibition, % at 3.6 µM | hit rate 0.17% among 360,000 | AID 588352, 2011;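 active means inhibition above a per-campaign cutoff, the mean of all compounds plus 3 SD, cut at about 60% in these data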;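 further: 0% = DMSO-treated cells and 100% = gossypol-treated cells at 36 µM; higher means less SRC3-driven luciferase light from the GAL4 reporter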
# SRC1 inh: SRC1 coactivator transcriptional activity inhibitors, primary screen, cell-based, luminescence; Nuclear receptor coactivator 1 (Homo sapiens), Q15788; HEK293 GAL4-SRC1 luciferase reporter; inhibition, % at 3.6 µM; hit rate 0.12% among 360,000; AID 588354, 2011;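 active means inhibition above the campaign mean plus 3 SD, with each screening campaign given its own cutoff, cut at about 60% in these data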;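 further: 0% = DMSO treated cells and 100% = gossypol at 36 µM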
# Target sequence (Q15788 whole entry, looked up, the tested form may be a part): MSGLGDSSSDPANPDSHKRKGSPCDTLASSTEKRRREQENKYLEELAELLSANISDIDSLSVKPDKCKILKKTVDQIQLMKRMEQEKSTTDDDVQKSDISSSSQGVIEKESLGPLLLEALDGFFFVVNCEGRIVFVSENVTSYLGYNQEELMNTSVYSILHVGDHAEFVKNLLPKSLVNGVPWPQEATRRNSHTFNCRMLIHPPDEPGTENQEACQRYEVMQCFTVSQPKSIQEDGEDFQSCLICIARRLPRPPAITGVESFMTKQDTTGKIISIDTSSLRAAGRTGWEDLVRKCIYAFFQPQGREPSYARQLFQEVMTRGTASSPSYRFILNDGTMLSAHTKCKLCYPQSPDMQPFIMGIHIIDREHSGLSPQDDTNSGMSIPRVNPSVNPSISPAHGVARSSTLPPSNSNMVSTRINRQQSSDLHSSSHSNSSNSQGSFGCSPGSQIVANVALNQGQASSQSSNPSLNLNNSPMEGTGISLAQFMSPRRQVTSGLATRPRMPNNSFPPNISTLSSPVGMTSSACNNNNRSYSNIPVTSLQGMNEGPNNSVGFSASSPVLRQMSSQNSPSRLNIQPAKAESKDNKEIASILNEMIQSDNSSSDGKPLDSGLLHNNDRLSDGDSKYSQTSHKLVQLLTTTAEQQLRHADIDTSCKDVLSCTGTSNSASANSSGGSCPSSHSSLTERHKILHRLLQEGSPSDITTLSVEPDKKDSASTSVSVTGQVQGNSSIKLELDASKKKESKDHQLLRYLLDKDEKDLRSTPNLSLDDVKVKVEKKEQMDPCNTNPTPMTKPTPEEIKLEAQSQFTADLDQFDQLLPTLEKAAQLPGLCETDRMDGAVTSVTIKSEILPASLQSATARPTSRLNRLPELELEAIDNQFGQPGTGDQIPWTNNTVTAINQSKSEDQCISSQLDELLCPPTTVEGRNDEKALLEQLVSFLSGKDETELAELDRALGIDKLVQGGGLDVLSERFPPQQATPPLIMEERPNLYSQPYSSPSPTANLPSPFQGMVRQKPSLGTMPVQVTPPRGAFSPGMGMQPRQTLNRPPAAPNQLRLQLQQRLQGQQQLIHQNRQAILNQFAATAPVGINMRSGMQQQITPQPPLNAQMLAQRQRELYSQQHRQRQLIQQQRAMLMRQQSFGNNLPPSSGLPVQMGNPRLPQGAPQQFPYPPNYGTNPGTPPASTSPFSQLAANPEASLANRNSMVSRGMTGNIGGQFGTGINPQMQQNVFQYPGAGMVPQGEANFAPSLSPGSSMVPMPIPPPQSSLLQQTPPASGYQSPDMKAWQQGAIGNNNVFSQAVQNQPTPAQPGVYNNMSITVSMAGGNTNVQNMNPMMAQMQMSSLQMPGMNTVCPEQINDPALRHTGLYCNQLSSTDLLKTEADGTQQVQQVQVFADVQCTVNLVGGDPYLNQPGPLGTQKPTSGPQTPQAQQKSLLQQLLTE
# Gli-Sufu confirm: Gli-SUFU pathway antagonists, confirmation, single concentration, luciferase luminescence, Sufu-KO-LIGHT cells. shares compounds with Gli-Sufu block. Gli luciferase reporter. inhibition, % at 5 µM. hit rate 40% among 2,500. AID 602428, 2012;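 active means mean inhibition at 5 µM reaching about 45%, limit read from the data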;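 further: plate controls were DMSO-treated cells for no effect and wells lacking cells for full effect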
# SufuKO cytotox: cytotoxicity in Sufu-KO-LIGHT cells, confirmation, cytotoxicity control for Gli-SUFU antagonist project, cell-based, ATP luminescence, single concentration; shares compounds with Gli-Sufu block; cytotoxicity, % at 5 µM; hit rate 32% among 2,500;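 active means mean cytotoxicity at 5 µM above about 25%, limit read from the data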;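 further: cells exposed to compound overnight for roughly 16 to 18 hours; plate controls were DMSO wells with cells for no effect and medium without cells for full effect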
# Wnt3a counter: Wnt3a reporter signal inhibition, confirmation, counter-screen for Gli-SUFU antagonist project, Wnt-LIGHT cells, luminescence, single concentration | shares compounds with Gli-Sufu block | hit rate 20% among 2,500 | inhibition, % at 6.25 µM | Wnt3a-driven luciferase reporter;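 active means mean inhibition above about 25%, limit read from the data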
# VP16 Luc counter: Gal4-VP16 luciferase reporter inhibitors, counter-screen for COUP-TFII antagonist project, cell-based, luminescence, HEK293. shares compounds with COUP-TFII inh. inhibition, % at 8.5 µM. hit rate 25% among 2,500. AID 687007, 2013; in the data active means inhibition above about 13%
# NR2F2 inh conf: NR2F2 transcriptional activity inhibitors, confirmation, cell-based, luciferase reporter, HEK293, triplicate | shares compounds with COUP-TFII inh | HEK293 NGFI-A luciferase reporter, luminescence | inhibition, % at 8.5 µM | hit rate 45% among 2,500 | AID 687008, 2013;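 active means mean inhibition over three repeats above a set limit taken from the earlier primary screen, cut at about 38% in these data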;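 further: 100% = cells given the luciferase reporter alone without the COUP-TF2 vector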
# Active calls of the source: *; · = not tested or not shown. Hits are enriched below; roughly 1.3% of the tested compounds scored in any of these assays.
SMILES,SRC2 inh,Gli-Sufu block,COUP-TFII inh,LRH-1 inv ag,NCOA3 inh,SRC1 inh,Gli-Sufu confirm,SufuKO cytotox,Wnt3a counter,VP16 Luc counter,NR2F2 inh conf
O=C(c1ccccc1)c1ccc(OCC(O)CN2CCCCC2)cc1 (stereo not drawn),-23,3,-1,4,17,0,·,·,·,·,·
COC(=O)C[C@H]1CC[C@@H]2[C@@H](COc3ccc(NC(=O)Nc4cccc(C)c4)cc3C(=O)N2C)O1,1,·,-3,·,·,·,·,·,·,·,·
O=C(Nc1ccncc1)c1cccc(S(=O)(=O)N2CCc3ccccc32)c1,-4,56*,61*,34,16,26,55*,19,40*,0,45*
CCOC(=O)CSc1ncc(OC)c(=O)[nH]1,-12,5,-5,-3,10,-1,·,·,·,·,·
O=C(O)CCCc1nc(-c2ccccc2)no1,-18,-4,14,4,-2,7,·,·,·,·,·
CCc1ccc2c(CN3CCN(S(=O)(=O)c4ccccc4F)CC3)cc(=O)oc2c1,-15,56*,19,-3,-8,-5,14,0,-15,·,·
COc1ccc(/C=C2\Sc3ccc(C(=O)N4CCN(Cc5ccccc5)CC4)cc3N(C)C2=O)cc1OC,23,99*,71*,32,28,11,13,13,-7,6,58*
CCN(CC)C(=O)CN(c1cc(Cl)ccc1OC)S(C)(=O)=O,-25,51,-1,15,6,-6,22,13,-5,·,·
O=C(c1cc2nc(-c3ccc(F)cc3)cc(C(F)(F)F)n2n1)N1CCCCC1c1cccnc1 (stereo not drawn),10,67*,41*,10,27,13,64*,32*,22,9,57*
O=C(CCCC(=O)c1ccc(O)cc1)c1ccc(O)cc1,-81,-74,-52,-151,-121,-106,·,·,·,·,·
Oc1ccccc1Nc1nc(NCc2ccco2)c2ccccc2n1,5,12,15,-9,5,-1,·,·,·,·,·
Cc1cccc(N/C=C/c2onc(C)c2[N+](=O)[O-])c1,-60,53,-16,-114,-109,-121,-52,11,-79,·,·
CCOc1ccc(-c2c[n+]3c(n2-c2ccccc2)CCCCC3)cc1,28,88*,56*,51,38,24,88*,39*,21,6,44*
O=C(N[C@H](C(=O)N1CCC[C@H]1C(=O)NC1CCCC1)C1CCCCC1)c1cccs1,4,·,16,·,·,·,·,·,·,·,·
CC1CCCN(c2ncnc3c2cnn3-c2ccc(Cl)cc2)C1 (stereo not drawn),83*,81*,100*,92*,88*,87*,92*,67*,106*,90*,105*
COc1ccc(CCNc2ncnc3c2oc2ccccc23)cc1OC,18,73*,76*,50,36,25,75*,28*,31*,2,73*
CCCCn1c(=O)[nH]c(=O)c2c1nc(CN(C)Cc1cccc(OC)c1OC)n2CCC,2,63*,15,10,2,5,17,4,-8,·,·
Cc1ccc(OCC(=O)c2cc(C)n(-c3ccccc3)c2C)c([N+](=O)[O-])n1,78*,70*,53*,33,53,29,74*,16,87*,-50,-9
Cc1ccc2c(c1)[nH]c1c(N3CCN(Cc4ccccc4)CC3)ncnc12,3,68*,67*,23,20,14,63*,30*,7,0,40*
CC(C)COc1ccc(C/C(N)=N/n2cnnc2)cc1,35,62*,39*,8,22,-41,46*,20,26*,3,18
Cc1sc2ncnc(NCC3COc4ccccc4O3)c2c1C (stereo not drawn),24,77*,76*,42,30,26,72*,34*,17,-3,62*
C[C@@H]1CN([C@@H](C)CO)C(=O)CCCn2cc(nn2)CO[C@H]1CN(C)C(=O)Nc1cccc(C(F)(F)F)c1,6,·,9,·,·,·,·,·,·,·,·
CC(C)CNc1cccc2c1S(=O)(=O)N(Cc1cccc(F)c1)[C@@H](C)[C@H](c1ccccc1)O2,-17,·,-3,·,·,·,·,·,·,·,·
Cc1ccc(Cl)cc1N1CCN(C(=O)CSc2nnc3n2C(C)(C)Cc2ccccc2-3)CC1,16,61*,63*,13,15,24,60*,20,8,9,50*
NC(=O)[C@@H]1CCCN1C(=O)[C@H]1O[C@@H](n2ccc(N)nc2=O)[C@H](O)[C@@H]1O,3,·,0,·,·,·,·,·,·,·,·
SMILES,SRC2 inh,Gli-Sufu block,COUP-TFII inh,LRH-1 inv ag,NCOA3 inh,SRC1 inh,Gli-Sufu confirm,SufuKO cytotox,Wnt3a counter,VP16 Luc counter,NR2F2 inh conf
CCCCc1c(-c2ccccc2OC)ncn1C1CCCCC1,-1,·,11,·,·,·,·,·,·,·,·
C=CCn1c(Cc2cccs2)nnc1SCC(=O)Nc1cccc2ccccc12,-7,·,6,·,·,·,·,·,·,·,·
Cc1cc(C(C)(C)C)cc(C)c1C[n+]1ccc2ccccc2c1,1,79*,66*,61,56,44,88*,23,46*,27*,55*
Cn1cc(CNCc2ccc(OC(F)(F)F)cc2)c(-c2ccc3c(c2)OCCO3)n1,13,60*,48*,27,24,0,63*,36*,26*,7,40*
COc1cc(OC)cc(-c2cc3nc(C)c(CCC(=O)O)c(C)n3n2)c1,78*,61*,89*,53,55,53,64*,2,90*,89*,97*
CCOC(=O)C1=C(C(=O)OCC)C2N(Cc3ccc(Br)cc3)c3ccccc3[C@@]23C[C@@H](C(=O)OC)N(S(=O)(=O)c2cccs2)C3=N1 (stereo partly drawn),2,·,5,·,·,·,·,·,·,·,·
